# Results from PubChem BioAssay.
# Activity calls are given as the source filed them.
# Experiments:
# [1] = small molecules captured by biotinylated probe aFSTL3 – biochemical, small-molecule microarray, fluorescence 635/667, stem cell growth factor project, primary screen (AID 1064); conditions: higher = more signal;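 also: measures binding of the biotinylated anti-FSTL3 antibody to printed compounds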
# [2] = binders from COS7 lysate, DM2A8 probe, primary screen, torsin A project, cell lysate, small-molecule microarray, fluorescence 635/667 (AID 1065); conditions: higher = more signal, COS7 lysate expressing mutant human TOR1A
# [3] = small molecules captured by biotinylated probe aFGF2 – biochemical, small-molecule microarray, fluorescence 635/667, stem cell growth factor project, primary screen (AID 1067); conditions: higher = more signal;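 also: measures binding of biotinylated aFGF2 protein to printed compounds on slides; z-score merges feature fluorescence and signal-to-noise across triplicate slides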
# [4] = small molecules captured by biotinylated probe aFGF10 – biochemical, small-molecule microarray, fluorescence 635/667, stem cell growth factor project, primary screen (AID 1071); conditions: higher = more signal;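 also: score merges 667 nm spot intensity and signal to noise from triplicate slides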
# [5] = target: Neurogenic locus notch homolog protein 2 (Homo sapiens) (UniProt Q04721); assay: small molecules binding Notch2 protein – biochemical, small-molecule microarray, 635 nm fluorescence, stem cell growth factors, primary screen (AID 1073); conditions: higher = more signal
# [6] = target: Pro-neuregulin-1, membrane-bound isoform (Homo sapiens) (UniProt Q02297); assay: small molecules binding neuregulin-1 protein – biochemical, small-molecule microarray, fluorescence 635/667, psychiatric disease protein project, primary screen (AID 1075); conditions: NRG1 binding, 635 nm fluorescence, higher = more signal;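 also: score combines 667 nm spot fluorescence with signal to noise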
# [7] = tested on: Neuregulin-1 EGF-like domain; assay: small molecules binding NRG1 EGF domain – biochemical, small-molecule microarray, 635 nm fluorescence, primary screen (AID 1081); conditions: higher = more signal;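 also: binding of the protein to compounds printed on small-molecule microarray slides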
# [8] = FRG1 expression reporter modulators in myotubes – cell-based, C2C12 myotubes, firefly/Renilla luciferase, luminescence, FRG1 inhibition for FSHD, primary screen (AID 1084); conditions: FRG1 promoter luciferase, higher = more signal, called active from +8 up or from −8 down
# [9] = small molecules captured by biotinylated probe aFST – biochemical, small-molecule microarray, fluorescence 635/667, stem cell growth factor project, primary screen (AID 1086); conditions: higher = more signal;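 also: score merges 667 nm fluorescence with signal-to-noise of each printed compound spot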
# [10] = binders of probe aHhip on microarray, primary screen, stem cell growth factor project, biochemical, small-molecule microarray, fluorescence 635/667 (AID 1087); conditions: higher = more signal;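 also: score merges spot fluorescence at 667nm with spot signal to noise ratio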
# Neurogenic locus notch homolog protein 2 (Homo sapiens), sequence (Q04721 whole entry, looked up, canonical isoform): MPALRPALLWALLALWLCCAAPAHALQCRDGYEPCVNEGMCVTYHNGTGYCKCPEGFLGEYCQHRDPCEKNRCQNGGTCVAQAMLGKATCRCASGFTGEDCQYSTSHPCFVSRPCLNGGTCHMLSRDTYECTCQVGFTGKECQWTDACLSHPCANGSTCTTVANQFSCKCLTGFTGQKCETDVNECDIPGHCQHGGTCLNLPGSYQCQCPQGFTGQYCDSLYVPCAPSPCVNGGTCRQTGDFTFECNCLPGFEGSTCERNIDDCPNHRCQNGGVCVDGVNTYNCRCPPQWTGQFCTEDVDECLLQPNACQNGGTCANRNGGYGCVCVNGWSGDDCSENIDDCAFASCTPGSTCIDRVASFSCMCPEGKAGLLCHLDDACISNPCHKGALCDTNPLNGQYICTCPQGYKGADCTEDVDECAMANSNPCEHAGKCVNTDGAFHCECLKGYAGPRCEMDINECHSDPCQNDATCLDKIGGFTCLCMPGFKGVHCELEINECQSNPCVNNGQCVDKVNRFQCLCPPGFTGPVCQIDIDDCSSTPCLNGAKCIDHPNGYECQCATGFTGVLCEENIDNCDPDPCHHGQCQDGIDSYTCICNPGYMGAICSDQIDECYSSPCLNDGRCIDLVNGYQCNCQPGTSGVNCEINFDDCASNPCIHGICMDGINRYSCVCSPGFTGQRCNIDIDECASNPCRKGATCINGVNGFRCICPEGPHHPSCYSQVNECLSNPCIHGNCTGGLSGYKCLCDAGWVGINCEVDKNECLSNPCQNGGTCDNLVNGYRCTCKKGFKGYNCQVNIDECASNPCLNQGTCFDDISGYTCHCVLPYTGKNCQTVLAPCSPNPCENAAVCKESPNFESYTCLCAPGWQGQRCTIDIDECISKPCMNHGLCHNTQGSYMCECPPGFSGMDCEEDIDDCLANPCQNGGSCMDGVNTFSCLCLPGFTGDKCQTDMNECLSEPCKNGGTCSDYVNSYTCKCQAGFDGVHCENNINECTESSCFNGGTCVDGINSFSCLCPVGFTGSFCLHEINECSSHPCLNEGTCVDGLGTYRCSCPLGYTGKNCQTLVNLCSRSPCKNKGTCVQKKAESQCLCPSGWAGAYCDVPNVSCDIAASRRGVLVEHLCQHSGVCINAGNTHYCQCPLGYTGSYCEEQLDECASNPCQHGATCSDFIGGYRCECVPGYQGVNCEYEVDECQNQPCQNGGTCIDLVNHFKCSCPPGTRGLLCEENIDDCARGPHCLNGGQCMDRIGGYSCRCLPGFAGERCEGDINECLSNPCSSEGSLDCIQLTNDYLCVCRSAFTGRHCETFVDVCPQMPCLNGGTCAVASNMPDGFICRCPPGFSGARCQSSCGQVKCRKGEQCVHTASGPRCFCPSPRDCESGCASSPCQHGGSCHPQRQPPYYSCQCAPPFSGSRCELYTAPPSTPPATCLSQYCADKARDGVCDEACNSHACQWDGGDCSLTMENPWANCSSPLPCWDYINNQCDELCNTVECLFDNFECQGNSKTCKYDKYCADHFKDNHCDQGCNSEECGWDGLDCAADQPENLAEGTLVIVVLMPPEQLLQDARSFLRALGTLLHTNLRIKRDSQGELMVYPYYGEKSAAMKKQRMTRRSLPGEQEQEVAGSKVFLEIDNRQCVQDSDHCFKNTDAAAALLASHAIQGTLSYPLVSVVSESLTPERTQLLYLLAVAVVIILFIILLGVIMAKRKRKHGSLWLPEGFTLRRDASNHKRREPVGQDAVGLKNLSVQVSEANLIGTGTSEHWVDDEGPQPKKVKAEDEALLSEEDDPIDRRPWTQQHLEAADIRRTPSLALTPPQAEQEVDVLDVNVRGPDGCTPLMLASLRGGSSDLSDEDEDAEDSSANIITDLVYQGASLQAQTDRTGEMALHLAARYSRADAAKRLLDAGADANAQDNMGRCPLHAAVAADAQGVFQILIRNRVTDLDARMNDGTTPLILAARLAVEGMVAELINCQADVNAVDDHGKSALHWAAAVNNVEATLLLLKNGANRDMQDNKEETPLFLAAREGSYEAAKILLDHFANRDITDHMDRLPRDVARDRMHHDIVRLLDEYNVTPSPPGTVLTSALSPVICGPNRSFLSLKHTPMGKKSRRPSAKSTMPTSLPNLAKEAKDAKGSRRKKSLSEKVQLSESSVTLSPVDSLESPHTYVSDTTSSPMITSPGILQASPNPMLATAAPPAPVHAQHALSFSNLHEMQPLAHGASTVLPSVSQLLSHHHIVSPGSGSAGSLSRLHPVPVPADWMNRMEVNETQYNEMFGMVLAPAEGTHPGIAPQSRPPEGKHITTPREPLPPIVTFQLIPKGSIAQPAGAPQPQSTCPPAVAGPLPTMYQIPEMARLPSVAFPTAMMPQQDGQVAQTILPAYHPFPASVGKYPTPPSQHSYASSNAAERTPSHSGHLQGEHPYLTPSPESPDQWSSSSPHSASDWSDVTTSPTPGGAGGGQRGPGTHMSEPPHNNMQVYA
# Pro-neuregulin-1, membrane-bound isoform (Homo sapiens), sequence (Q02297 whole entry, looked up, the tested form may be a part, canonical isoform): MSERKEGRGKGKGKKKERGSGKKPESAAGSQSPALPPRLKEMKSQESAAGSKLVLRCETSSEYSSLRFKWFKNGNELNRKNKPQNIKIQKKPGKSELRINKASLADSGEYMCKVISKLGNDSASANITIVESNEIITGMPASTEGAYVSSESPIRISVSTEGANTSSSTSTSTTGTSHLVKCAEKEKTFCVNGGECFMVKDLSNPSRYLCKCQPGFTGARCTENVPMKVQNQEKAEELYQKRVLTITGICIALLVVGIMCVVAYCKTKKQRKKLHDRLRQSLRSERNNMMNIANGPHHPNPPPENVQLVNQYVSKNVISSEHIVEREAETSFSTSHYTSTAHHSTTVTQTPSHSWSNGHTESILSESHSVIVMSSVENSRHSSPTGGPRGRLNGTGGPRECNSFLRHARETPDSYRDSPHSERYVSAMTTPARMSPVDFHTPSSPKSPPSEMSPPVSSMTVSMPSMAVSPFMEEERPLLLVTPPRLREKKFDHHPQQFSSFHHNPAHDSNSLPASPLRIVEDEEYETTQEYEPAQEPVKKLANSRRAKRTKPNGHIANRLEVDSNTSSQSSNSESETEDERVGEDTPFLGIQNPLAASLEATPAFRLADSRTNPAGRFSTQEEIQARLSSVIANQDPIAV
Structure (SMILES),composite z-score [1],composite z-score [2],composite z-score [3],composite z-score [4],composite z-score [5],composite z-score [6],composite z-score [7],z-score [8],composite z-score [9],composite z-score [10]
COc1cc2c(cc1OC)CN(C(=O)[C@@H]1[C@H]3C(=O)O[C@H](c4ccccc4)[C@H](c4ccccc4)N3[C@H](c3ccccc3OCCO)[C@@]13C(=O)Nc1ccccc13)CC2,-1.08,1.04,-0.148,0.575,0.803,1.39,1.18,-0.268 (inactive),-0.44,-0.702
CO[C@@H]1COC(=O)[C@H](COCc2ccccc2)NC(=O)CC=C[C@@H](C)[C@H](OC)COC(=O)[C@H](COCc2ccccc2)NC(=O)CC=C[C@H]1C,-0.594,0.334,-0.138,-0.0596,0.0136,0.567,-0.618,-0.496 (inactive),-0.0224,-0.0994
C=C(C(=O)CC[C@H](OC(=O)c1ccccc1-c1ccccc1C(=O)O)c1ccc(CO)o1)C(C)C,-0.547,-0.113,-0.0974,0.959,-0.0673,1.25,1.33,0.112 (inactive),0.0357,-0.0645
COCCCNC(=O)[C@@]1(Sc2ccc(C)cc2)CC(=O)N(Cc2cc(C(F)(F)F)cc(C(F)(F)F)c2)[C@@H]1c1ccc(CO)cc1I,1.12,-0.181,-0.147,-0.811,-1.43,2.17,1.35,-0.925 (inactive),-0.265,1.67
CO[C@@H]1COC(=O)[C@H](C)NC(=O)CC=C[C@@H](C)[C@H](NS(=O)(=O)c2ccc(C)cc2)COC(=O)CC=C[C@@H]1C,-0.402,-0.0613,-0.0891,0.117,0.156,-0.32,-0.144,-0.364 (inactive),-0.181,-0.388
C=C(COC)C(=O)CC[C@H](OC(=O)c1ccccc1-c1ccccc1C(=O)O)c1cccc(OCCO)c1,-0.102,1.15,-0.103,0.24,0.0421,1.66,1.37,-3.97 (inactive),-0.25,-0.0296
CC(C)CNC(=O)[C@@]1(C)c2ccccc2C(=O)N(Cc2ccc(OC(F)(F)F)cc2)[C@H]1c1ccc(CO)cc1,1.39,-0.37,-0.0149,-0.925,-1.71,-0.81,0.257,-3.49 (inactive),-0.291,-0.353
C=CCC(OC(C)=O)[C@@H]1[C@@H](N(Cc2cccc3ccccc23)C(=O)Cc2ccc(F)cc2)c2cc(OCCCO)ccc2N1C(=O)Cc1ccc2ccccc2c1 (stereo not given in full),-0.154,0.154,-0.0503,-0.169,-0.241,-0.58,-0.607,-1.32 (inactive),-0.299,-0.167
CCOC(=O)C1=CC[C@@H](c2ccccc2)N(S(=O)(=O)c2ccc(C)cc2)[C@H]1C,-0.386,1.09,0.0257,1.11,1.59,1.45,1.12,-2.8 (inactive),0.691,-0.0994
[N-]=[N+]=NCc1ccccc1[C@H]1OC(c2ccc(OCCCO)cc2)=N[C@@]1(Cc1ccccc1N=[N+]=[N-])C(=O)NCc1ccccc1,0.817,0.155,0.0308,0.622,1.28,0.408,0.807,-1.35 (inactive),0.939,0.0595
O=C1O[C@H](c2ccccc2)[C@H](c2ccccc2)N2[C@H]1[C@@H](C(=O)Nc1nc3ccccc3s1)[C@]1(C(=O)Nc3ccc(C#CC4(O)CCCCCC4)cc31)[C@H]2c1ccc(O)cc1,-0.299,-0.0427,-0.0407,0.443,1.34,1.8,1.14,0.36 (inactive),0.668,0.0623
O=C1OCCC=C[C@H]2OC34C=CCN(Cc5ccccc5)C(=O)[C@H]3N(CCO)C(=O)[C@@H]4C12 (stereo not given in full),0.672,-0.465,-0.183,-0.575,-0.607,-0.419,-0.574,0.135 (inactive),-0.402,-0.0645
CC(=O)Nc1ccc([C@H]2[C@H](C)CC[C@H]3C(=O)N4[C@@H](CC[C@@H](C)[C@@H]4c4ccc(NC(C)=O)cc4)C(=O)N32)cc1,-0.508,0.482,-0.1,0.908,0.68,0.566,1.1,0.103 (inactive),0.0863,0.132
C=CCC(OC(C)=O)[C@@H]1[C@@H](N(Cc2cc3ccccc3o2)C(=O)c2ccc(C)cc2)c2cc(OCCCO)ccc2N1C(=O)c1ccc2ccccc2n1 (stereo not given in full),0.216,0.189,-0.187,0.394,0.191,-0.019,-0.323,-0.508 (inactive),0.113,0.107
CCOC(=O)C[C@H]1[C@H](OC(=O)c2ccccc2-c2ccccc2)[C@@H](NC(=O)C2CCCCC2)c2cc(OCCCO)ccc2N1C(=O)c1ccccc1,-0.43,0.0236,-0.041,0.687,0.797,0.0516,0.652,0.404 (inactive),0.0322,-0.0047
C=CCC(OC(C)=O)[C@@H]1[C@@H](N(Cc2ccc(-c3ccccc3)cc2)C(=O)c2ccc(-c3ccccc3)cc2)c2cc(OCCCO)ccc2N1C(=O)Cc1ccc(OC)cc1 (stereo not given in full),-0.28,0.354,-0.0676,0.27,-0.142,0.0866,-0.261,0.826 (inactive),0.391,-0.189
CO[C@H]1O[C@H](CO)[C@@H](OC(=O)CCc2ccccc2)[C@@H]2OC(=O)[C@H](Cc3cccc(Br)c3)C/C=C/C[C@@H](Cc3cccc(Br)c3)C(=O)O[C@@H]12,0.617,0.361,-0.139,-0.722,-1.2,0.964,-0.0592,-2.01 (inactive),0.0729,-0.134
O=C(N1CCCCC1)[C@@]1(CCS(=O)(=O)c2ccccc2)N=C(c2ccc(OCCCO)cc2)O[C@H]1c1ccccc1,0.151,0.529,0.236,0.685,1.4,0.0933,1.23,-0.144 (inactive),1.51,-0.0645
CCN1C(C)=C(C(=O)OC)[C@@H](c2ccccc2)N2C(=O)[C@](O)(C(=O)OC)[C@@H](c3ccccc3)C(C(C)=O)=C12,-0.0393,-0.0183,-0.0621,0.391,0.991,-0.485,0.913,-1.88 (inactive),0.283,-0.262
COC(=O)[C@@]1(Cc2ccc(OC)cc2)[C@H]2c3cc(C(=O)N(C)C)n(CCc4ccc(OC)c(Br)c4)c3C[C@H]2CN1C(=O)c1ccccc1,1.53,0.323,0.544,1.03,1.66,1.77,1.34,-0.151 (inactive),1.95,-0.0489
CC(C)(C)OC(=O)CC[C@]1(C(=O)N2CCCCC2)N=C(c2ccc(OCCCO)cc2)O[C@H]1c1ccccc1,-0.187,1.67,0.136,1.07,1.55,1.53,1.27,-4.25 (inactive),0.772,-0.299
CN1C(=O)C2C=CC(C(O)c3ccc(N(C)C)cc3)N(Nc3ccc([N+](=O)[O-])cc3[N+](=O)[O-])C2C1=O (stereo not given),1.56,0.989,0.126,0.739,1.6,1.25,1.31,2 (inactive),1.29,-0.0296
CCCCO[C@H]1C[C@H]2C(Br)=C[C@@]1(CO)C(=O)[C@]21CO1,-0.599,0.407,-0.0785,-0.367,-0.0029,-0.534,-0.802,0.715 (inactive),0.162,-0.156
C=C(COC)/C(=C/C[C@@H](OC(=O)c1ccncc1)c1ccc(OCCO)cc1)c1cc(C(=O)OC)ccc1OC,-0.202,0.984,-0.0775,0.702,0.864,1.44,1.2,-2.14 (inactive),0.238,0.219
